# Reference: PubChem BioAssay (Tox21)
# Records with an inconclusive call do not appear. Entries that show only a call come without a potency. Calls of active or inactive are those of the source. Unless noted, the call rests on the fitted dose curve; in most records, active means well fitted curve in the direction sought with a large enough effect in the repeat runs; inconclusive means weak or mixed curves; inactive means flat fitted curve, though single readings scatter.
# Key:
# [1] = qHTS assay to test for compound auto fluorescence at 535 nm (green) in HEK293 cells (AID 720680)
# [2] = qHTS assay to test for compound auto fluorescence at 460 nm (blue) in HEK293 cell free culture (AID 720681)
# Procedure, shortened: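 Test compounds were pinned into cell-free culture medium (DMEM with 10% FBS) and fluorescence was read directly at Ex/Em 405/460 nm. Signals were expressed as fluorescence equivalents of triamterene, with DMSO vehicle as control.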
# [3] = qHTS assay to test for compound auto fluorescence at 535 nm (green) in HEK293 cell free culture (AID 720682)
# Procedure, shortened: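 Steps: dispense DMEM/10% FBS into empty wells; pin in compound or DMSO; measure fluorescence at 485/535 nm. Values are fluorescein equivalents.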
# [4] = qHTS assay to test for compound auto fluorescence at 590 nm (red) in HEK293 cell free culture (AID 720683)
# Procedure, shortened: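 Tox21 10K library compounds were pinned into cell-free DMEM with 10% FBS and fluorescence was read at excitation 540 nm. Activity is expressed as Rose Bengal sodium equivalency.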
# [5] = qHTS assay to test for compound auto fluorescence at 590 nm (red) in HepG2 cell free culture (AID 720684)
# Procedure, shortened: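 Red fluorescence (540 nm excitation, 590 nm emission) was measured after compound transfer into cell-free MEM supplemented with 10% FBS. Values are equivalencies against Rose Bengal sodium.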
# [6] = qHTS assay to test for compound auto fluorescence at 460 nm (blue) in HepG2 cell free culture (AID 720685)
# Procedure, shortened: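 Compound (23 nL) or DMSO pinned into cell-free MEM with 10% FBS; blue fluorescence read at 405/460 nm excitation/emission, expressed as auto-fluorescence equivalency to triamterene.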
# [7] = qHTS assay to test for compound auto fluorescence at 535 nm (green) in HepG2 cell free culture (AID 720686)
# [8] = qHTS assay to test for compound auto fluorescence at 460 nm (blue) in HepG2 cells (AID 720687)
# Procedure, shortened: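 Cells (2,000/well in MEM with 10% FBS) attached overnight at 37 C, then were exposed to compound or DMSO for 1 hr at 37 C, 5% CO2. Fluorescence read at Ex/Em 405/460 nm, expressed as triamterene-equivalent signal.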
# [9] = target: Glucocorticoid receptor (Homo sapiens) (UniProt P04150); test: qHTS assay to identify small molecule agonists of the glucocorticoid receptor (GR) signaling pathway (AID 720691; active means well fitted activation curve with a large enough effect in the signal ratio in the repeat runs, not every such curve was filed as active; the % refers to the signal ratio; further: potency means the concentration at half of the fitted maximal effect)
# Procedure, shortened: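 Beta-lactamase reporter activity, read as fluorescence intensity, was measured in GR-bla HeLa cells exposed to compounds for 18 h at 37 C and then loaded with LiveBLAzer B/G FRET substrate for 2 h at room temperature.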
# [10] = target: Glucocorticoid receptor (Homo sapiens) (UniProt P04150); test: qHTS assay to identify small molecule antagonists of the glucocorticoid receptor (GR) signaling pathway (AID 720692; active means well fitted inhibition curve with a large enough effect in the signal ratio in the repeat runs, not every such curve was filed as active; the % refers to the signal ratio; further: potency means the concentration at half of the fitted maximal effect)
# Procedure, shortened: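 Fluorescence from cleaved LiveBLAzer B/G FRET substrate reports GRE-driven beta-lactamase in HeLa cells; compounds are tested against 5 nM dexamethasone (final) over 18 h at 37 C, substrate incubation 2 h at room temperature.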
# Sequence of Glucocorticoid receptor (Homo sapiens) (P04150 whole entry, looked up): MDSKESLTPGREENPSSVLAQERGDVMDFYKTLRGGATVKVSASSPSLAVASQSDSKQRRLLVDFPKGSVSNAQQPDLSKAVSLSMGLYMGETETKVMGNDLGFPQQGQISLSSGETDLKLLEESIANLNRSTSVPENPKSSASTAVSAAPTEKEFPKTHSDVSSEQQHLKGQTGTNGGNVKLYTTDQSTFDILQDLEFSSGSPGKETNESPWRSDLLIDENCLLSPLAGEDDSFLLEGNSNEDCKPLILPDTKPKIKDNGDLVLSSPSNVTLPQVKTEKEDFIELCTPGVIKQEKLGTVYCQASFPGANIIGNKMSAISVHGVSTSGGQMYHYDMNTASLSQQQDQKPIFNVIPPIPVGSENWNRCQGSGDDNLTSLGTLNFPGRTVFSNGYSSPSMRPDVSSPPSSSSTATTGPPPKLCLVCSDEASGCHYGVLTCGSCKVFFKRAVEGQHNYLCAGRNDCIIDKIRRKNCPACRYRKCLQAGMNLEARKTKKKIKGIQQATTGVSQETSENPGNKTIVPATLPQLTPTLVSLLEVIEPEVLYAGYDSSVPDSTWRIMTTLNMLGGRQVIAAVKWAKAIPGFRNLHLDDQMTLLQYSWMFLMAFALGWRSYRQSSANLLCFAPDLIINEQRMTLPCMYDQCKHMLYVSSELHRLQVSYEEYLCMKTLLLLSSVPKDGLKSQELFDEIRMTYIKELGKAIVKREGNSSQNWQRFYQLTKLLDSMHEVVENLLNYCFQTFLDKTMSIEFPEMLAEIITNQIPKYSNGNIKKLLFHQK
SMILES,outcome [1],Potency [2],outcome [3],outcome [4],outcome [5],Potency [6],outcome [7],Potency [8],Potency [9],Potency [10]
CC(=O)O[C@H]1CC[C@@]2(C)C(=CC[C@@H]3[C@@H]2CC[C@]2(C)C(=O)CC[C@@H]32)C1,inactive,inactive,inactive,inactive,inactive,inactive,inactive,inactive,inactive,inactive
COP(=O)(OC)SCn1c(=O)oc2cc(Cl)cnc21,inactive,inactive,inactive,inactive,inactive,inactive,inactive,inactive,inactive,
O=C(CCCN1CCC2(CC1)C(=O)NCN2c1ccccc1)c1ccc(F)cc1,inactive,inactive,inactive,inactive,inactive,inactive,inactive,inactive,inactive,inactive
c1ccc(Nc2ccc3ccccc3c2)cc1,inactive,inactive,inactive,inactive,inactive,inactive,inactive,inactive,,inactive
CC(C)CC(C)(c1ccc(O)cc1)c1ccc(O)cc1,inactive,inactive,inactive,inactive,inactive,inactive,inactive,inactive,,19.5 µM (active)
O=[N+]([O-])O.O=[N+]([O-])O.[Cd],inactive,inactive,inactive,inactive,inactive,inactive,inactive,inactive,0.389 µM (active),43.6 µM (active)
O=S(=O)(c1ccc(Cl)cc1)c1ccc(Cl)cc1,inactive,inactive,inactive,inactive,inactive,inactive,inactive,inactive,inactive,
Nc1ccccc1C(=O)Oc1ccc2ccccc2c1,inactive,inactive,inactive,inactive,inactive,inactive,inactive,inactive,inactive,inactive
O=C(NC(=O)c1c(F)cccc1F)Nc1cc(Cl)c(OC(F)(F)C(F)F)c(Cl)c1,inactive,inactive,inactive,inactive,inactive,inactive,inactive,inactive,,inactive
C[C@H]1CC[C@@H]2[C@@H](C)[C@H]3[C@H](C[C@H]4[C@@H]5CC=C6CC(O[C@@H]7O[C@H](CO)[C@H](O)[C@H](O[C@@H]8O[C@H](CO)[C@@H](O)[C@H](O)[C@H]8O)[C@H]7O[C@H]7O[C@@H](C)[C@H](O)[C@@H](O)[C@H]7O)CC[C@]6(C)[C@H]5CC[C@]34C)N2C1 (some centres undefined),inactive,inactive,inactive,inactive,inactive,inactive,inactive,inactive,,inactive
